Results on 14 compounds are retold here after PubChem BioAssay.

The nature of test [1]: inhibitors of TNFa-induced NFkB p65 translocation, primary screen, imaging, HUVEC, MLSMR starter and 10KST1 sets (AID 438;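 active = inhibition above 20% together with a positive visual image hit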;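 also: compound added about 3h40 before a 20 min TNFalpha stimulation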;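 as to inhibition: signal is the nuclear over cytoplasmic p65 intensity ratio per well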). The settings on record: HUVEC TNFa-induced p65 nuclear translocation; cell count: measured here: nuclei count (cytotoxicity indicator), at 2.08 µM; inhibition: at 2 µM, stronger effect = higher value, 0% TNFa-plus-vehicle, 100% no-TNFa wells.
Test [2] can be described thus: reduction of polyQ htt aggregates in cells – imaging, exon1htt(103Q)mCFP cells, high-content imaging, primary screen (AID 483).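 Also: compound exposure lasted 3 days before fixation.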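 As to nuclei count: percent of the per-plate median nuclei count of sample wells.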 The settings on record: exon1htt(103Q)mCFP cell line, aggregate imaging, at 2 µM; inhibition of aggregation: stronger effect = higher value; nuclei count: measured here: cell count, toxicity.
Test [3] is described as follows: endothelial E-selectin expression blockers – imaging, HUVEC, immunofluorescence, MLSMR starter and 10KST1 sets, primary screen (AID 487;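 active = visually confirmed hit in the image check and inhibition above 20%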;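 as to inhibition: signal is fraction of cell area covered by stained E-selectin grains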;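 as to nuclei count: 100% = median nuclei count of all wells on the same plate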). The settings on record: HUVEC TNFalpha-induced E-selectin immunofluorescence imaging, at 2 µM; inhibition: stronger effect = higher value; nuclei count: measured here: cell number, toxicity.
Test [4] deals with Voltage-gated potassium channel subunit beta-2 (Rattus norvegicus) (UniProt P62483). Put plainly: inhibitors of rat Kvbeta2 reductase activity – biochemical, NADPH fluorescence, primary screen (AID 622;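 active = fluorescence slope higher than the sample average by over 3 SD, cut at about -0.22 in these data, passing the limit was not always enough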;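 also: slope of raw intensity against log time taken from 70 to 1610 s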). The settings on record: recombinant KvBeta, 4-cyanobenzaldehyde reduction, at 10 µM, stronger effect = higher value.
For test [5] the target is unchanged. Put plainly: enhancers of rat Kvbeta2 NADPH turnover – biochemical, NADPH fluorescence, primary screen (AID 623;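 active = NADPH fluorescence slope more negative than the mean of all samples by about 3 SD, 99.7% confidence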;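 also: fluorescence intensity change per second fitted from 20 to 320 s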). The settings on record: Recombinant KvBeta, NADPH fluorescence decrease slope, 10 min; at 10 µM; stronger effect = lower value.
The target in test [6] is Alpha-2C adrenergic receptor (Homo sapiens) (UniProt P18825). Put plainly: compounds altering alpha2C-coupled GIRK flux – cell-based, HEK293 alpha2C/GIRK1/2, thallium flux, primary screen (AID 624;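 active = fluorescence slope after compound addition differing from the mean of all screened samples at 99.7% confidence, in either direction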;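 also: slope of fluorescence ratio to pre-addition baseline per second over 15 to 24 s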). The settings on record: thallium flux BTC fluorescence, at 10 µM, actives lie on both sides.
Test [7] is described as follows: blockers of RIG-like receptor reporter activation – cell-based, Sendai virus stimulus, luciferase, 10K MLSCN set, TLR/RLR signaling modifier project, primary screen (AID 602276;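 active = inhibition at or above 50% at 10 µM; inactive = inhibition below 50%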;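 also: firefly luciferase from ISG56 promoter only with Renilla not read in this screen; 0% = Sendai virus plus DMSO and 100% = medium plus DMSO without virus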). The settings on record: HEK293 RL24 IRF3 luciferase reporter, at 10 µM, stronger effect = higher value.
Test [8] in a line: TLR3 IRF3 reporter activation blockers – cell-based, poly I:C stimulus, luciferase, 10K MLSCN set, primary screen (AID 602277;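 active = inhibition of the reporter signal at or above 50%; inactive = inhibition below 50%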). The settings on record: HEK293-TLR3 RL24 IRF3 luciferase reporter, at 10 µM, stronger effect = higher value.

The source made the active and inactive calls.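 The calls were made as follows, unless noted: active = visual image review flags a hit and inhibition of aggregation exceeds 20%; inconclusive = visual hit but inhibition at or below 20%; inactive = no hit on visual image review.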

Chain of Voltage-gated potassium channel subunit beta-2 (Rattus norvegicus) (P62483 whole entry, looked up): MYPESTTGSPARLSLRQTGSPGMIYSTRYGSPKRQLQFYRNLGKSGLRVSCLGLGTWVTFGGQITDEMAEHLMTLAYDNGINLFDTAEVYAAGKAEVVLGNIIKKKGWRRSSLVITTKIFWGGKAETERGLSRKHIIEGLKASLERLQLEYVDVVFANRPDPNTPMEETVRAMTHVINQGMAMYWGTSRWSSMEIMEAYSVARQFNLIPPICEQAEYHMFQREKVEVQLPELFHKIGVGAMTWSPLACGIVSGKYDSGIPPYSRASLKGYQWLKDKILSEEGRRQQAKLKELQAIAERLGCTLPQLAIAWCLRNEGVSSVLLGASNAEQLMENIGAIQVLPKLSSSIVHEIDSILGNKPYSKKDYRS
Chain of Alpha-2C adrenergic receptor (Homo sapiens) (P18825 whole entry, looked up): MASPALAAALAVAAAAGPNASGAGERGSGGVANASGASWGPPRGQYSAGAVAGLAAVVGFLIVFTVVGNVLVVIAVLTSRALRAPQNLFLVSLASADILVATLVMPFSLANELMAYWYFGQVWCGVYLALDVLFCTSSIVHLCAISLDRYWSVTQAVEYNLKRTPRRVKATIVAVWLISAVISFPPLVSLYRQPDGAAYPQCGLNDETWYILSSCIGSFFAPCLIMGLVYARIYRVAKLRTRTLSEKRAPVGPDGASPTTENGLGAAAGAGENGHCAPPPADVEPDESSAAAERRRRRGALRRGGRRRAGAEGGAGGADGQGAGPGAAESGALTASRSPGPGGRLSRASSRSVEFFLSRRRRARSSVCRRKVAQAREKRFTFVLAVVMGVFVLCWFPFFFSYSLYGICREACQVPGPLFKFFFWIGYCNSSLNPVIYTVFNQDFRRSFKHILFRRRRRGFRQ

On to `C=CCSc1nnc(-c2cccnc2)o1`, for which, in test [1], the cell count stood at 566. In addition, the inhibition in test [1] was 8.2% (inactive); in test [3] it was 19.1% (inactive); in test [7] it was 1.31% (inactive); in test [8], -8.9% (inactive). Moreover, in test [2], the inhibition of aggregation is 13.3% (inactive). For the same compound, the values for the nuclei count in test [2] and in test [3] were 94.4% and 78.2%, respectively. Also, in test [4], the fluorescence slope was -0.539 (inactive). Also, the NADPH fluorescence slope in test [5] was -5.1e-05 (inactive). In addition, the slope in test [6] was 0.00706 (inactive).

As for `O=c1cc(CN2CCN(c3ccc(F)cc3)CC2)nc2sccn12`, the cell count in test [1] came to 280. Moreover, the inhibition in test [1] is 3.4% (inactive); in test [3] it was -8.5% (inactive); in test [7], -6.74% (inactive); in test [8], 0.252% (inactive). Also, the inhibition of aggregation in test [2] is 19.5% (inactive). For the same compound, the nuclei count turned out to be 95% in test [2] and 109% in test [3]. Besides, the fluorescence slope in test [4] is -0.477 (inactive). In addition, the NADPH fluorescence slope in test [5] is 2.3e-05 (inactive). The slope in test [6] was 0.00346 (inactive).

Turning to `COc1ccc2cc(CN(Cc3ccco3)C(c3nnnn3C3CCCCC3)C(C)C)c(=O)[nH]c2c1` (centres undefined), in test [1], the cell count was found to be 325. Besides, the inhibition is 1.6% (inactive) in test [1], -147% (inactive) in test [3], 11.1% (inactive) in test [7] and -3.61% (inactive) in test [8]. The inhibition of aggregation in test [2] was 2.5% (inactive). The values for the nuclei count in test [2] and in test [3] were 119% and 125%, respectively. Further, the fluorescence slope in test [4] was -0.451 (inactive). Further, the NADPH fluorescence slope in test [5] was 5.5e-07 (inactive). In addition, the slope in test [6] is 0.00859 (inactive).

With `COc1ccc(-n2c(N)c(C(=O)NCc3ccco3)c3nc4ccccc4nc32)c(OC)c1`, the cell count in test [1] was determined as 737. The inhibition was -6% (inactive) in test [1], 27.3% (inactive) in test [3], 6.27% (inactive) in test [7] and 7.88% (inactive) in test [8]. The inhibition of aggregation in test [2] is -0.1% (inactive). The values for the nuclei count in test [2] and in test [3] were 97.9% and 102%, respectively. Moreover, the fluorescence slope in test [4] was -0.246 (inactive). Besides, in test [5], the NADPH fluorescence slope was -4.5e-06 (inactive). Moreover, the slope in test [6] is 0.00521 (inactive).

As for `COc1ccccc1N(C)S(=O)(=O)c1ccc(C(=O)NC2=NCCS2)cc1`, the cell count in test [1] is 458. Besides, the inhibition was 10.9% (inactive) in test [1], -38% (inactive) in test [3], 2.13% (inactive) in test [7] and 12% (inactive) in test [8]. Further, the inhibition of aggregation in test [2] was 9.8% (inactive). In addition, the nuclei count turned out to be 95.4% in test [2] and 110% in test [3]. Also, in test [4], the fluorescence slope is -0.598 (inactive). In addition, the NADPH fluorescence slope in test [5] is -2.8e-05 (inactive). The slope in test [6] is 0.00655 (inactive).

For `CN(C)Cc1cn(CCC(=O)O)c2ccccc12`, in test [1], the cell count is 331. The inhibition is 5.3% (inactive) in test [1], 9.1% (inactive) in test [3], -16.1% (inactive) in test [7] and 19.4% (inactive) in test [8]. In test [2], the inhibition of aggregation was -18.2% (inactive). Also, the nuclei count in test [2] turned out to be 90.8%; in test [3], 103%. The fluorescence slope in test [4] was -0.481 (inactive). In test [5], the NADPH fluorescence slope was 4.3e-05 (inactive). In test [6], the slope was 0.00704 (inactive).

Take `CCN(CC)C(=O)COc1ccc2oc(C)c(C(=O)OC(C)C)c2c1`: the cell count in test [1] stood at 455. For the same compound, the inhibition in test [1] was 12.5% (inactive); in test [3], -25.5% (inactive); in test [7], 2.59% (inactive); in test [8], 17.4% (inactive). In addition, the inhibition of aggregation in test [2] is -21.2% (inactive). Moreover, the values for the nuclei count in test [2] and in test [3] were 108% and 126%, respectively. In addition, the fluorescence slope in test [4] is -0.42 (inactive). In addition, the NADPH fluorescence slope in test [5] was 3.2e-05 (inactive). Further, in test [6], the slope is 0.00275 (inactive).

For `CCc1ccc(C(=O)NC2CCCCC2)s1`, in test [1], the cell count was 355. For the same compound, the inhibition in test [1] was -1.2% (inactive); in test [3], 11.7% (inactive); in test [7], -41.5% (inactive); in test [8], -96.5% (inactive). The inhibition of aggregation in test [2] is 0.6% (inactive). For the same compound, the values for the nuclei count in test [2] and in test [3] were 98.5% and 104%, respectively. Moreover, the fluorescence slope in test [4] is -0.523 (inactive). The NADPH fluorescence slope in test [5] was -4.3e-05 (inactive). The slope in test [6] was 0.00428 (inactive).

For `COc1ccc(N2CCN(CCNS(=O)(=O)c3cccc4nsnc34)CC2)cc1`, in test [1], the cell count came out at 353. For the same compound, the inhibition was -3% (inactive) in test [1], -119% (inactive) in test [3], 11.2% (inactive) in test [7] and 18% (inactive) in test [8]. The inhibition of aggregation in test [2] was 8.4% (inactive). The results for the nuclei count in test [2] and in test [3] were 106% and 104%, respectively. In addition, in test [4], the fluorescence slope is -0.443 (inactive). The NADPH fluorescence slope in test [5] was 1.8e-05 (inactive). In addition, the slope in test [6] is 0.00512 (inactive).

As to `Cc1ccc(Nc2cc(C)nc3ncnn23)c(Cl)c1`, the cell count in test [1] turned out to be 551. The inhibition in test [1] is 7.9% (inactive); in test [3], -65.9% (inactive); in test [7] it was 6.25% (inactive); in test [8] it was 18.4% (inactive). Also, the inhibition of aggregation in test [2] is -2.9% (inactive). For the same compound, the nuclei count in test [2] worked out at 69.8%; in test [3] it was 104%. The fluorescence slope in test [4] was -0.491 (inactive). For the same compound, the NADPH fluorescence slope in test [5] is 4.8e-06 (inactive). In addition, the slope in test [6] is 0.00625 (inactive).

Regarding `COc1ccc(NS(=O)(=O)c2coc(C(N)=O)c2)cc1Cl`, the cell count in test [1] amounted to 734. The inhibition is -6.3% (inactive) in test [1], -27.2% (inactive) in test [3], 6.28% (inactive) in test [7] and 29.4% (inactive) in test [8]. For the same compound, the inhibition of aggregation in test [2] is 24% (inactive). In addition, the nuclei count in test [2] stood at 86.4%; in test [3], 116%. For the same compound, the fluorescence slope in test [4] was -0.605 (inactive). Moreover, in test [5], the NADPH fluorescence slope is 1.2e-05 (inactive). In test [6], the slope is 0.00632 (inactive).

For the compound `CCOC(=O)Cc1csc(NC(=O)CSc2nnc(-c3ccncc3)n2Cc2ccco2)n1`, the cell count in test [1] is 516. For the same compound, the inhibition in test [1] was -12.9% (inactive); in test [3], -61.4% (inactive); in test [7], 10.4% (inactive); in test [8], 10.6% (inactive). In addition, in test [2], the inhibition of aggregation is 14.5% (inactive). Further, the results for the nuclei count in test [2] and in test [3] were 97.6% and 122%, respectively. In test [4], the fluorescence slope is -0.595 (inactive). Also, in test [5], the NADPH fluorescence slope was -6.1e-05 (inactive). For the same compound, the slope in test [6] is 0.0058 (inactive).

`COc1ccc(N(C)C(=O)CCS(=O)(=O)c2cccc3nonc23)cc1`: in test [1], the cell count worked out at 704. Moreover, the inhibition was -12.2% (inactive) in test [1], -32.3% (inactive) in test [3], -4.78% (inactive) in test [7] and -38.6% (inactive) in test [8]. In addition, the inhibition of aggregation in test [2] was 0.8% (inactive). The nuclei count in test [2] came out at 108%; in test [3], 118%. The fluorescence slope in test [4] is -0.488 (inactive). In addition, the NADPH fluorescence slope in test [5] is 1.2e-05 (inactive). Also, in test [6], the slope is 0.00576 (inactive).

For `CCOC(=O)C1CCN(C(=O)CN(Cc2ccccc2)S(C)(=O)=O)CC1`, in test [1], the cell count came out at 370. The inhibition in test [1] was 2.3% (inactive); in test [3], -78.2% (inactive); in test [7] it was 10% (inactive); in test [8] it was 7.77% (inactive). Moreover, in test [2], the inhibition of aggregation was -32.7% (inactive). Further, the nuclei count in test [2] turned out to be 102%; in test [3] it was 115%. Besides, in test [4], the fluorescence slope was -0.422 (inactive). The NADPH fluorescence slope in test [5] was -5.7e-05 (inactive). The slope in test [6] is 0.00496 (inactive).
